According to PubChem BioAssay (EPA / NIEHS):
Active and inactive are the calls of the source. Rule for the calls: active = hit-call score of the fitted dose curve at least 0.9, where 1 is the maximum; inactive = score below 0.9.

Biological target: Transcription factor Sp1 (Homo sapiens) (UniProt P08047)
Experiment: ATG_Sp1_CIS: Attagene CIS-FACTORIAL HepG2 Assay for human Specificity Protein 1 (Sp1) (AID 2282961)
Conditions: HepG2 Sp1 cis-reporter transcription, actives raise or lower the signal
Summary of the method: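 Measures mRNA induction of an Sp1-linked reporter in HepG2 cells 24 h post-dosing. Multiplexed reporters read by RT-PCR and capillary electrophoresis; DMSO serves as negative control and baseline.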

Sequence of Transcription factor Sp1 (Homo sapiens) (P08047 whole entry, looked up): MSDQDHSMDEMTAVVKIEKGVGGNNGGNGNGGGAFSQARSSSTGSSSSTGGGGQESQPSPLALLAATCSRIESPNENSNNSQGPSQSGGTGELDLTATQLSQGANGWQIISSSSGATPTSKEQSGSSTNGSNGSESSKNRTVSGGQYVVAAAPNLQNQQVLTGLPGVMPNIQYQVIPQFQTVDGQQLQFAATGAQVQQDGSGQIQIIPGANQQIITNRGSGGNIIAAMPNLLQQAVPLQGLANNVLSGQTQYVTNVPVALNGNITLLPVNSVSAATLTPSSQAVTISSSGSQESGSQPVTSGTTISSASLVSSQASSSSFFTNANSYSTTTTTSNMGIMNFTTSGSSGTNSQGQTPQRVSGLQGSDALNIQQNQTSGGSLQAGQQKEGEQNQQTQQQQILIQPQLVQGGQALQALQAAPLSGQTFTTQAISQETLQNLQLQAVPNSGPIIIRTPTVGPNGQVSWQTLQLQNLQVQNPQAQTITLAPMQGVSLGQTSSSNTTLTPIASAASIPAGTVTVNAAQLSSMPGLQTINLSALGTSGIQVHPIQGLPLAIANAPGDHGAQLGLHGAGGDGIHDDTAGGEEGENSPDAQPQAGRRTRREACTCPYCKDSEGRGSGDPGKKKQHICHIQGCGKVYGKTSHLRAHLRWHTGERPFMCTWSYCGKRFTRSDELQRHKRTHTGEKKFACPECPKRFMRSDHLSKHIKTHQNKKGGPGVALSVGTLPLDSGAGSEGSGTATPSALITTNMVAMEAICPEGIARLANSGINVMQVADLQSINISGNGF

SMILES | AC50 | outcome
Clc1cc(Cl)c(-c2c(Cl)c(Cl)cc(Cl)c2Cl)cc1Cl | 50 µM (active) | 
CCOC(=O)CN |  | inactive
C=CCCCCCCCCCC |  | inactive
COC(=O)C=C(C)CCC=C(C)C |  | inactive
CCCCCCCCN1CCCC1=O |  | inactive
CS(=O)(=O)c1ccc(Cl)cc1 |  | inactive
CC(C)CCOC(=O)c1ccccc1 |  | inactive
O=C(c1ccccc1)C(O)c1ccccc1 (centres undefined) |  | inactive
CCCCCCCCCCCCCC(=O)OCC(O)CO (centres undefined) |  | inactive
CCCCCCCCCCCCS(=O)(=O)Cl |  | inactive
CCCCCCC(C)(C)S |  | inactive
CCOc1ccc(NC(=O)CC(C)=O)cc1 |  | inactive
O=CCc1ccccc1 |  | inactive
O=P(O)(O)O |  | inactive

Tested on: not listed separately
Experiment: ATG_SREBP_CIS: Attagene CIS-FACTORIAL HepG2 Assay for human Sterol Regulatory Element Binding (SREBP) (AID 2282962)
Conditions: HepG2 Attagene cis-factorial SREBP reporter, mRNA; actives raise or lower the signal
Summary of the method: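 Values derive from bidirectional curve fitting with DMSO as baseline. The underlying measurement is reporter mRNA from cis-element-regulated units in transiently transfected HepG2, quantified by RT-PCR and capillary electrophoresis after 24 h exposure.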

SMILES | outcome | AC50
O=C(O)c1cc(C(=O)O)cc([N+](=O)[O-])c1 | inactive | 
O=C(Nc1ccc([N+](=O)[O-])cc1)Nc1ccc([N+](=O)[O-])cc1 (tested in a mixture with another compound) | inactive | 
O=C1c2ccccc2C(=O)c2c(O)ccc(O)c21 | inactive | 
OCC#CCO | inactive | 
Cc1ncc([N+](=O)[O-])n1CCO | inactive | 
OC[C@H]1O[C@@H](Oc2ccc(O)cc2)[C@H](O)[C@@H](O)[C@@H]1O | inactive | 
Cc1occc(=O)c1OC(=O)C(C)C | inactive | 
CC1=NN(c2ccc(S(=O)(=O)O)cc2)C(=O)C1 | inactive | 
CC(C)NCC(O)COc1ccc(CC(N)=O)cc1 (centres undefined) | inactive | 
CN(C)C(=O)Nc1ccc(Oc2ccc(Cl)cc2)cc1 | inactive | 
COc1cc(C(C)C)ccc1C | inactive | 
O=C(O)c1cccnc1C(=O)O | inactive | 
CCCC(=O)c1ccccc1 | inactive | 
CCCCCCCCC=CCCCCCCCC1=NCCN1CCO | inactive | 
CC1(C)O[C@@H]2[C@@H](CO[C@@]3(COS(N)(=O)=O)OC(C)(C)O[C@@H]23)O1 | inactive | 
CC[N+](C)(CC)CC | inactive | 
C[Si](C)(C)O[Si](C)(C)C | inactive | 
CSc1c(Cl)c(Cl)c(Cl)c(Cl)c1Cl |  | 135 µM (active)
CCOC(=O)CN | inactive | 
C=CCCCCCCCCCC | inactive | 
COC(=O)C=C(C)CCC=C(C)C | inactive | 
CCCCCCCCN1CCCC1=O | inactive | 
CS(=O)(=O)c1ccc(Cl)cc1 | inactive | 
CC(C)CCOC(=O)c1ccccc1 | inactive | 
O=C(c1ccccc1)C(O)c1ccccc1 (centres undefined) | inactive | 
CCCCCCCCCCCCCC(=O)OCC(O)CO (centres undefined) |  | 67 µM (active)
CCCCCCCCCCCCS(=O)(=O)Cl | inactive | 
CCCCCCC(C)(C)S | inactive | 
O=CCc1ccccc1 | inactive | 
O=P(O)(O)O | inactive | 
